The target of the test is Neuropilin-1 (Homo sapiens) (UniProt O14786). Description: NRP-1 b1b2 CendR peptide binding inhibitors, dose response, biochemical, FP and AlphaScreen panel (AID 651650). Particulars: NRP-1 b1b2 / RPARPAR peptide binding, FP or AlphaScreen; run 1, at 100 µM (top of the series).
Neuropilin-1 (Homo sapiens), sequence (O14786 whole entry, looked up): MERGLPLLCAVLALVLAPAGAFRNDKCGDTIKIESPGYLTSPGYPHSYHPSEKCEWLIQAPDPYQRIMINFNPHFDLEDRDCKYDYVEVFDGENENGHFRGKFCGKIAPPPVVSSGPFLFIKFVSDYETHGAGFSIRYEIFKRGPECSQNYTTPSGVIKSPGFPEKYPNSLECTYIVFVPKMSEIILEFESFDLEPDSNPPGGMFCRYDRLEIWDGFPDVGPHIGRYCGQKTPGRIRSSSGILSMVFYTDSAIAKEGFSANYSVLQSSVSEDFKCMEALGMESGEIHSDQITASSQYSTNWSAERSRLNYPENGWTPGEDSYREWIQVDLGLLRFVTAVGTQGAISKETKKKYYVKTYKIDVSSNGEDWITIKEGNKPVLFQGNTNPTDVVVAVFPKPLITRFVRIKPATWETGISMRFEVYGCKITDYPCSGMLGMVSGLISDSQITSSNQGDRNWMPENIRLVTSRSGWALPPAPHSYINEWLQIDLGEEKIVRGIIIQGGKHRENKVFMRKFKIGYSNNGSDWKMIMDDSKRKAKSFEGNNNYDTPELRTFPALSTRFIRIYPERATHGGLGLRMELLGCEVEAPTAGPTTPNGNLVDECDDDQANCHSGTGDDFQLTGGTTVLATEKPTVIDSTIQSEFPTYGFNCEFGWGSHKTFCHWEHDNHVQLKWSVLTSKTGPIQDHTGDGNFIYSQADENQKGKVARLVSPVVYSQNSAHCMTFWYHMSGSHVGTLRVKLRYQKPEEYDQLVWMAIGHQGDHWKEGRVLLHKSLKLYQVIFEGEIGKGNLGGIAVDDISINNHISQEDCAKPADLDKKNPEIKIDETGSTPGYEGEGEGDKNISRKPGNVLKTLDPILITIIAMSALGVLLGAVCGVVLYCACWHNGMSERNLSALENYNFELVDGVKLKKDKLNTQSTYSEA
Take `Cc1ccc(S(=O)(=O)N2[C@@H](c3ccc(Cl)cc3)C(C(=O)OC(C)(C)C)=CC[C@H]2c2ccc(Cl)c(Cl)c2)cc1`: the inhibition – broadly, the relative decrease from the control value, in per cent – stood at 72.6%. Under `CCC1=C(OC(=O)N(CC)CC)N2C(=O)OC(=NCC(=O)OC)[C@]2(C)[C@H]2C1=CC[C@H]1C(=O)N(CC)C(=O)[C@H]12` stands 11.6%; under `C=CCn1c(SCC(=O)Nc2ncc(Cc3ccc(Br)cc3)s2)nnc1-c1ccncc1`, 42%; under `CCOc1ccc(N2C(=O)CC(N3CCN(c4ccc(Cl)cc4)CC3)C2=O)cc1` (stereo not drawn), 86.2%. As for `CCOc1ccc(-n2c(Cc3cc(=O)[nH]c(=O)[nH]3)nnc2SC(C)C)cc1`, the inhibition stood at 59.6%. As to `CCCn1c(C)cc(C(=O)CSc2nc3nc(C)cc(C)n3n2)c1C`, the inhibition is 5.46%. The same measure for `O=C(O)c1cc(NCc2ccc(F)cc2)ccc1N1CCOCC1`: 46.8%; for `CCN(CC(=O)NCc1cccs1)S(=O)(=O)c1ccc(C(C)C)cc1`: 1.66%; for `COc1cc2oc(=O)ccc2cc1[C@@H](O)[C@@H]1OC(C)(C)OC1(C)C`: 10.7%. Under `CC1CCN(C(=O)c2[nH]cnc2C(=O)NCc2ccc(CNC(=O)OC(C)(C)C)cc2)CC1` stands 55.2%.

As to `O=C(Cc1ccc(F)cc1)N1CCN=C1SCc1ccc([N+](=O)[O-])cc1`, the inhibition is 18.7%. As to `C=C(C)COc1ccc(-c2[nH]ncc2-c2ccccc2)c(O)c1`, the inhibition came out at 16.9%. For `CCN(c1ccccc1)S(=O)(=O)c1ccc(C(=O)N(CCCN(C)C)c2nc3cc4c(cc3s2)OCO4)cc1`, the inhibition turned out to be 72.6%. Under `Cc1nn(-c2ccccc2)c(C)c1C(=O)OCC(=O)Nc1ccccc1` stands 20.2%.

As to `CCOC(=O)Cc1csc(NC(=O)CSc2ncnc3c2cnn3-c2ccccc2Cl)n1`, the inhibition was found to be 11.5%. The same measure for `CCOC(=O)N1CCN(C(=O)c2cc3n(n2)C(C(F)(F)F)CC(c2ccc4c(c2)OCO4)N3)CC1` (stereo not drawn): 30.7%; for `O=C(NCCOC(=O)c1ccccc1)c1ccccc1`: 72.3%.

For the compound `COc1ccc(-c2csc(Nc3cccnc3)n2)cc1`, the inhibition is 47.6%. The same measure for `CC(C)c1ccc(S(=O)(=O)N2CCN(C(=O)CN3C(=O)c4ccccc4C3=O)CC2)cc1`: 64.7%; for `O=C(NC1CC1)c1ccc(COc2ccc(F)cc2)o1`: 23.1%; for `O=C(CSc1nc2ccc(Cl)cc2[nH]1)NCCc1ccccc1`: 18.8%. The same measure for `CCN1C(=O)C(=O)c2cc(C)ccc21`: 13.5%.

On to `CSc1ncccc1C(=O)OCC(=O)NC1CCCCC1`, for which the inhibition came out at 56.7%. Under `NC(N)=NCCC[C@H](NC(=O)OCc1ccccc1)C(=O)O` stands 17.2%; under `CC(C)NC(=O)c1c(CSc2ccccc2)noc1C(=O)NCc1ccccc1`, 49%. The same measure for `CC(=O)Nc1cccc(-c2csc(NCc3ccccc3)n2)c1`: 26.4%. For `COc1ccc(-c2[nH]ncc2CN(C)CCc2c(C)n[nH]c2C)c(F)c1`, the inhibition was -14.2%.

Consider `O=C(COc1ccc(Br)cc1CO)Nc1ccc(F)cc1`, for which the inhibition is -9.04%.

`CCN(CC)C(=O)c1cccc(-c2csc(C(NC(C)=O)c3cccc(OC)c3)n2)c1` (stereo not drawn): the inhibition came out at 18.7%.

On to `CCCCCCCN1C(Nc2ccccc2)=NC[C@@H]1Cc1ccccc1`, for which the inhibition was determined as 24.7%. Under `O=C(/C=C/c1ccccc1)c1ccccn1` stands -2%; under `CCNS(=O)(=O)c1ccc(CCC(=O)O)cc1`, 23.4%; under `Cc1ccc(C(=O)O)cc1NC(=O)Nc1cccc2ccccc12`, 30.6%. Under `CC(Nc1nc(-c2ccc(F)cc2)cs1)c1nc2cc(C(F)(F)F)ccc2n1CCOCCO` (stereo not drawn) stands 43.3%; under `Cc1ccccc1Nc1nc(N)nc(COC(=O)CC2CC3CCC2C3)n1` (stereo not drawn), 3.37%; under `COc1ccc(-c2csc(NC(CO)c3nc4ccccc4n3CCCO)n2)cc1` (stereo not drawn), 41.5%.

Take `O=C(O)C1CCN(C(=O)c2ccc(Cl)cc2)CC1`: the inhibition amounted to 32%. Take `Cc1ccc(C(=O)N/C(=C\c2sccc2C)C(=O)NCc2ccco2)cc1`: the inhibition is 53.9%.

For the origin of these results see PubChem BioAssay AID651650 (Sanford-Burnham Center for Chemical Genomics, 2012).
